Activity calls are given as the source filed them.
Columns and labels:
[1] = binders of probe aFSTL3 on microarray, primary screen, stem cell growth factor project, biochemical, small-molecule microarray, fluorescence 635/667 (AID 1064); settings: higher = more signal;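 also: measures binding of the biotinylated anti-FSTL3 antibody to printed compounds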
[2] = binders from COS7 lysate, DM2A8 probe, primary screen, torsin A project, cell lysate, small-molecule microarray, fluorescence 635/667 (AID 1065); settings: higher = more signal, COS7 lysate expressing mutant human TOR1A
[3] = binders of probe aFGF2 on microarray, primary screen, stem cell growth factor project, biochemical, small-molecule microarray, fluorescence 635/667 (AID 1067); settings: higher = more signal;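 also: measures binding of biotinylated aFGF2 protein to printed compounds on slides; z-score merges feature fluorescence and signal-to-noise across triplicate slides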
[4] = binders of probe aFGF10 on microarray, primary screen, stem cell growth factor project, biochemical, small-molecule microarray, fluorescence 635/667 (AID 1071); settings: higher = more signal;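 also: score merges 667 nm spot intensity and signal to noise from triplicate slides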
[5] = biological target: Neurogenic locus notch homolog protein 2 (Homo sapiens) (UniProt Q04721); assay: Notch2 binders on small-molecule microarrays, primary screen, biochemical, small-molecule microarray, 635 nm fluorescence, stem cell growth factors (AID 1073); settings: Notch2 binding, higher = more signal
[6] = biological target: Pro-neuregulin-1, membrane-bound isoform (Homo sapiens) (UniProt Q02297); assay: NRG1 binders on small-molecule microarrays, primary screen, psychiatric disease protein project, biochemical, small-molecule microarray, fluorescence 635/667 (AID 1075); settings: NRG1 binding, 635 nm fluorescence, higher = more signal;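 also: score combines 667 nm spot fluorescence with signal to noise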
[7] = tested on: Neuregulin-1 EGF-like domain; assay: binders of neuregulin-1 EGF-like domain, primary screen, biochemical, small-molecule microarray, 635 nm fluorescence (AID 1081); settings: small-molecule microarray binding, higher = more signal;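 also: binding of the protein to compounds printed on small-molecule microarray slides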
[8] = FRG1 promoter luciferase signal modulators, primary screen, FRG1 inhibition for FSHD, cell-based, C2C12 myotubes, firefly/Renilla luciferase, luminescence (AID 1084); settings: higher = more signal, called active from +8 up or from −8 down
[9] = binders of probe aFST on microarray, primary screen, stem cell growth factor project, biochemical, small-molecule microarray, fluorescence 635/667 (AID 1086); settings: higher = more signal;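 also: score merges 667 nm fluorescence with signal-to-noise of each printed compound spot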
[10] = binders of probe aHhip on microarray, primary screen, stem cell growth factor project, biochemical, small-molecule microarray, fluorescence 635/667 (AID 1087); settings: higher = more signal;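 also: score merges spot fluorescence at 667nm with spot signal to noise ratio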
[11] = tested on: PRMT1 (protein arginine N-methyltransferase 1); assay: PRMT1 binders on small-molecule microarrays, primary screen, biochemical, small-molecule microarray, 635 nm fluorescence (AID 1088); settings: small-molecule microarray binding, higher = more signal;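 also: binding of Prmt1 protein to compounds spotted on small-molecule microarray slides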
[12] = yeast growth modulation, basal conditions, primary screen, YJM789 clinical isolate, OD600, 24 h (AID 1089);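 also: growth of clinical yeast isolate S. cerevisiae YJM 789 seeded 1000 cells per well; test concentration not given here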; settings: S. cerevisiae YJM789 growth, higher = more signal, called active from +8 up or from −8 down
[13] = fission yeast growth modulation, primary screen, strain 972, OD600, 24 h, no modulator (AID 1090);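 also: basal condition with compound alone and no growth modifier present; test concentration not given here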; settings: S. pombe 972 growth, higher = more signal, called active from +8 up or from −8 down
[14] = S. cerevisiae growth modulation with rapamycin, primary screen, strain BY4716, OD600, 96 h (AID 1091); settings: higher = more signal, called active from +8 up or from −8 down; also: test concentration not given here
[15] = biological target: Torsin-1A-interacting protein 2 (Homo sapiens) (UniProt Q8NFQ8); assay: LULL1 binders on small-molecule microarray, primary screen, cell lysate, human LULL1 lysate, 635/667 nm fluorescence (AID 1092); settings: hLULL1 lysate binding, 635 nm fluorescence, higher = more signal;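 also: probe is lysate of COS7 cells overexpressing human LULL1; score merges per-feature 667 nm fluorescence with signal-to-noise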
[16] = E. coli growth modulation, two-sided OD650, primary screen, E. coli filamentation project, strain DRC41, 24 h (AID 1093); settings: OD650, 24 h, higher = more signal, called active from +8 up or from −8 down;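 also: MC1000 strain lacking acrAB efflux and sulA so SOS filamentation is blocked; test concentration not given here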
[17] = small-molecule microarray binders of probe aLefty2, primary screen, biochemical, biotinylated probe, 635/667 nm fluorescence (AID 1094); settings: higher = more signal;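 also: score merges spot fluorescence near 667 nm with spot signal-to-noise ratio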
[18] = tested on: Noggin (protein binding on small-molecule microarray); assay: Noggin binders on small-molecule microarray, primary screen, biochemical, 635/667 nm fluorescence (AID 1095); settings: 635 nm fluorescence, higher = more signal;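 also: score merges 667 nm feature fluorescence with signal to noise over triplicate slides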
[19] = biological target: Neurogenic locus notch homolog protein 3 (Homo sapiens) (UniProt Q9UM47); assay: NOTCH3 binders on small-molecule microarray, primary screen, biochemical, 635/667 nm fluorescence (AID 1096); settings: NOTCH3 binding, 635 nm fluorescence, higher = more signal
[20] = small-molecule microarray binders of probe aEGFR, primary screen, biochemical, biotinylated probe, 635/667 nm fluorescence (AID 1097); settings: higher = more signal;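 also: probe is a biotinylated anti-EGFR antibody binding compounds printed on slides; score combines fluorescence near 667 nm and signal to noise of each spot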

Chain of Neurogenic locus notch homolog protein 3 (Homo sapiens) (Q9UM47 whole entry, looked up): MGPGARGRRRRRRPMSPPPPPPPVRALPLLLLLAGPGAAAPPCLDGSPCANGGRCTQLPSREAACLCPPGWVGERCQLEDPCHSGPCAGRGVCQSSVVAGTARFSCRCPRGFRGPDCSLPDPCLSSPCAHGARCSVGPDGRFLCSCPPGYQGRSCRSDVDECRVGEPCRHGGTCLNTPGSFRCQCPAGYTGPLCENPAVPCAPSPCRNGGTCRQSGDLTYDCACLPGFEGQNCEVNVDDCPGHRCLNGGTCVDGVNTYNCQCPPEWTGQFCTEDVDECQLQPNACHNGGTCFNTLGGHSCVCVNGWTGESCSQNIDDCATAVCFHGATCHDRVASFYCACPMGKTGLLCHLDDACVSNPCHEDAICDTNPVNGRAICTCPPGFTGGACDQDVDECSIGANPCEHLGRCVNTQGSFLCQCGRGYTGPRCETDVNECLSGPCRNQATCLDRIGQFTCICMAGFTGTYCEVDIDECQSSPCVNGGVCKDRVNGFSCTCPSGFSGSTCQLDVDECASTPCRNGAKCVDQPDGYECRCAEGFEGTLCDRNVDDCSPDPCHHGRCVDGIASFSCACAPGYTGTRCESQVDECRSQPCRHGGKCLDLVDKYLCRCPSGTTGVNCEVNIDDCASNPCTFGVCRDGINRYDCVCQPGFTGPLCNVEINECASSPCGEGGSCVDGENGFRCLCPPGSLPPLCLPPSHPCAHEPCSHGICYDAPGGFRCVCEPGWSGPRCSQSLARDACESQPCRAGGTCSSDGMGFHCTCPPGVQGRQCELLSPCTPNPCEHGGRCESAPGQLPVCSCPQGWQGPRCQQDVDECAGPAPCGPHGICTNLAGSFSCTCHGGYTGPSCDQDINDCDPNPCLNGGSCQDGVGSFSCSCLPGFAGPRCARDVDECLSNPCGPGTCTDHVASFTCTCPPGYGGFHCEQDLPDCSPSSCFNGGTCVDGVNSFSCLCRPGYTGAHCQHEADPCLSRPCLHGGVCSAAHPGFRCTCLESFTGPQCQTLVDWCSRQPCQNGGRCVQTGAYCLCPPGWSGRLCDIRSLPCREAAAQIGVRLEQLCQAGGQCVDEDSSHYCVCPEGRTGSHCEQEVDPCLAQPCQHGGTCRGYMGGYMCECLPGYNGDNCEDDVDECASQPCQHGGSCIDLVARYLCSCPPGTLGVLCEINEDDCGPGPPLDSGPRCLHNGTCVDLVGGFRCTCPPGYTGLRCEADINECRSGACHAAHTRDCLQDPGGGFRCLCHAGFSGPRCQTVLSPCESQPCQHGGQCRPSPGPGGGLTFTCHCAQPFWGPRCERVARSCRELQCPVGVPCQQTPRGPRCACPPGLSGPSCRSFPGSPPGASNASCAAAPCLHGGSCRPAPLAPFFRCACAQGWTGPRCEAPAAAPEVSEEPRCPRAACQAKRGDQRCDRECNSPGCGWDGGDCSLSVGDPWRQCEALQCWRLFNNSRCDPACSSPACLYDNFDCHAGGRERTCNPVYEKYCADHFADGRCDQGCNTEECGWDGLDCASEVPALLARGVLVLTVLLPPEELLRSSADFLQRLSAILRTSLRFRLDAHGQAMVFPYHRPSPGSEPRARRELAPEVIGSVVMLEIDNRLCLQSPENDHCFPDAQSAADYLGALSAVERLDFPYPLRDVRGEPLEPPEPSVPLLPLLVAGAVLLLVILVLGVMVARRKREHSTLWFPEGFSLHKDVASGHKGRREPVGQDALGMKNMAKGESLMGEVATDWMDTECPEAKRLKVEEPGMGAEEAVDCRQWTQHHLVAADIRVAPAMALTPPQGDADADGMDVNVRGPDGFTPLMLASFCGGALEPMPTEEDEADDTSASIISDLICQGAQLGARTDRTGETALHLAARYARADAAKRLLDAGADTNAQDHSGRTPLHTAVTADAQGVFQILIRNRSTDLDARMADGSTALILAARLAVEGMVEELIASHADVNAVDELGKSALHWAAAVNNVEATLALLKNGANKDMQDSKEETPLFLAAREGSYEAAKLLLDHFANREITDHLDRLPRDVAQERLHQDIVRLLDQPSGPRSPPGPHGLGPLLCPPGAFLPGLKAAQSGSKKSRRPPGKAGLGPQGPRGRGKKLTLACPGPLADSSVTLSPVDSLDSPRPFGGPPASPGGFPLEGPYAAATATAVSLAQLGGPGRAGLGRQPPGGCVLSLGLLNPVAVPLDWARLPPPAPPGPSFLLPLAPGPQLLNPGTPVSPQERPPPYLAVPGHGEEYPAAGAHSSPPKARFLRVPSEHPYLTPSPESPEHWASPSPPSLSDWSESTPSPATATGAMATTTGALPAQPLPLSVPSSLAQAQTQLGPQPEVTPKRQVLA
Chain of Torsin-1A-interacting protein 2 (Homo sapiens) (Q8NFQ8 whole entry, looked up): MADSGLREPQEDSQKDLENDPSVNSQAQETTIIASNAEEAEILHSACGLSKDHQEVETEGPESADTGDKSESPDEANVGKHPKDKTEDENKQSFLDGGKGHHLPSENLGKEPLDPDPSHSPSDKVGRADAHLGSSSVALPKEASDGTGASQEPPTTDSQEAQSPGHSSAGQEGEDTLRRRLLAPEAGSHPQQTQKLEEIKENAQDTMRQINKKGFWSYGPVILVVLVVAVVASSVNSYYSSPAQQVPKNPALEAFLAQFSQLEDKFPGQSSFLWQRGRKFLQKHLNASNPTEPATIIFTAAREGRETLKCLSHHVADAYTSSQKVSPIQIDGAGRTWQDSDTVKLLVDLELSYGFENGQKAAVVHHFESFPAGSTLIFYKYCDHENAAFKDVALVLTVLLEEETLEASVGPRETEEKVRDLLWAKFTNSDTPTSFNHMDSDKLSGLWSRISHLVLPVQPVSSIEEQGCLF
Chain of Pro-neuregulin-1, membrane-bound isoform (Homo sapiens) (Q02297 whole entry, looked up, the tested form may be a part, canonical isoform): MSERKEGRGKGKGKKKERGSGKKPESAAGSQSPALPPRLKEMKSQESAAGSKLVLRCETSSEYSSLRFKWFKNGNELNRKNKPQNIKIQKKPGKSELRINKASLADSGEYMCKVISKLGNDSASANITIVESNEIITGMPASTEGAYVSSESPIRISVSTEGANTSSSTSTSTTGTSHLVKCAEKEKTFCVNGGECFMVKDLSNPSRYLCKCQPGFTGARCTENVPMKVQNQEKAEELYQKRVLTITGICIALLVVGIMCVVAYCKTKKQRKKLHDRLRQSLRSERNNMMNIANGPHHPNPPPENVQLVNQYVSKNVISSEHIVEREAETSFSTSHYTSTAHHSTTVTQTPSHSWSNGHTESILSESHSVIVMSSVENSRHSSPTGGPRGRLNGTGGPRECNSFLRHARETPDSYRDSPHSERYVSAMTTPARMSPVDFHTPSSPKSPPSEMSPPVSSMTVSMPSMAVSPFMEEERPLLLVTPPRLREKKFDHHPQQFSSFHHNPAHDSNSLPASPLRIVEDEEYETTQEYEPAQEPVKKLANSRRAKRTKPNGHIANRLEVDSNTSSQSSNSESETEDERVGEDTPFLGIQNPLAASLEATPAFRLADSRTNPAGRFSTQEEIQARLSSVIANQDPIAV

SMILES: Cc1ccc2[nH]c3nc(CCCn4ccnc4-c4ccccc4)nnc3c2c1
- composite z-score [1]: -0.172
- composite z-score [2]: 0.616
- composite z-score [3]: -0.119
- composite z-score [4]: 0.247
- composite z-score [5]: 1.63
- composite z-score [6]: 0.742
- composite z-score [7]: 1.12
- z-score [8]: 0.921 (inactive)
- composite z-score [9]: 0.26
- composite z-score [10]: 0.0274
- composite z-score [11]: 0.842
- z-score [12]: 0.324 (inactive)
- z-score [13]: 0.0855 (inactive)
- z-score [14]: -0.425 (inactive)
- composite z-score [15]: 1.38
- z-score [16]: 1.13 (inactive)
- composite z-score [17]: 0.504
- composite z-score [18]: 0.385
- composite z-score [19]: 1.12
- composite z-score [20]: -0.009

SMILES: CCc1cc2c(nc1CC)CCN(CCC(C)=NOC(C)CN1CCCCc3nc(C)c(C)cc31)C2 (stereo not given)
- composite z-score [1]: -0.154
- composite z-score [2]: 1.24
- composite z-score [3]: -0.073
- composite z-score [4]: 0.541
- composite z-score [5]: 1.11
- composite z-score [6]: 0.946
- composite z-score [7]: 1.07
- z-score [8]: 0.795 (inactive)
- composite z-score [9]: 0.544
- composite z-score [10]: -0.174
- composite z-score [11]: 1.49
- z-score [12]: -0.379 (inactive)
- z-score [13]: -16.2 (active)
- z-score [14]: -0.755 (inactive)
- composite z-score [15]: 2.42
- z-score [16]: 0.546 (inactive)
- composite z-score [17]: 0.0809
- composite z-score [18]: 0.932
- composite z-score [19]: 1.08
- composite z-score [20]: 0.142

SMILES: CCOC(=O)CCN1C(=O)[C@H]2[C@H]3[C@H](O)[C@H](O)CC(=NO[C@@H]4O[C@H](CO)[C@@H](O)[C@H](O)[C@H]4O)[C@H]3CC[C@H]2C1=O
- composite z-score [1]: -0.379
- composite z-score [2]: 0.508
- composite z-score [3]: 0.0395
- composite z-score [4]: 0.232
- composite z-score [5]: 0.44
- composite z-score [6]: 0.0332
- composite z-score [7]: 0.569
- z-score [8]: 0.261 (inactive)
- composite z-score [9]: 0.857
- composite z-score [10]: -0.195
- composite z-score [11]: -0.145
- z-score [12]: -0.703 (inactive)
- z-score [13]: 0.354 (inactive)
- z-score [14]: -0.387 (inactive)
- composite z-score [15]: 0.211
- z-score [16]: 0.389 (inactive)
- composite z-score [17]: 0.0008
- composite z-score [18]: 0.404
- composite z-score [19]: 0.195
- composite z-score [20]: -0.115

SMILES: O=C1C=C[C@@H](O)[C@@H]2[C@@H]3C(=O)N(c4cccc(Oc5ccccc5)c4)C(=O)[C@@H]3CC[C@@H]12
- composite z-score [1]: -0.575
- composite z-score [2]: -0.285
- composite z-score [3]: -0.0527
- composite z-score [4]: -0.102
- composite z-score [5]: 0.493
- composite z-score [6]: -0.04
- composite z-score [7]: 0.588
- z-score [8]: 0.485 (inactive)
- composite z-score [9]: 0.241
- composite z-score [10]: -0.274
- composite z-score [11]: 0.491
- z-score [12]: 0.162 (inactive)
- z-score [13]: -0.753 (inactive)
- z-score [14]: -0.0875 (inactive)
- composite z-score [15]: 0.36
- z-score [16]: 0.533 (inactive)
- composite z-score [17]: -0.204
- composite z-score [18]: 0.403
- composite z-score [19]: 0.477
- composite z-score [20]: 0.0443

SMILES: CC(=O)OC[C@H]1O[C@H](C#CCCc2ccccc2)C=C[C@@H]1OC(C)=O
- composite z-score [1]: -0.692
- composite z-score [2]: 0.271
- composite z-score [3]: -0.0732
- composite z-score [4]: 0.335
- composite z-score [5]: 0.445
- composite z-score [6]: 1.22
- composite z-score [7]: 0.543
- z-score [8]: 0.0903 (inactive)
- composite z-score [9]: 0.302
- composite z-score [10]: 0.0053
- composite z-score [11]: 0.374
- z-score [12]: 0.664 (inactive)
- z-score [13]: -2.4 (inactive)
- z-score [14]: -0.116 (inactive)
- composite z-score [15]: 1.38
- z-score [16]: 0.396 (inactive)
- composite z-score [17]: 0.0092
- composite z-score [18]: 0.57
- composite z-score [19]: 0.341
- composite z-score [20]: -0.021

SMILES: COc1ccc(O[C@H]2C=C[C@@H](C#Cc3ccccc3)O[C@@H]2CO)cc1
- composite z-score [1]: -0.213
- composite z-score [2]: 0.0018
- composite z-score [3]: -0.0206
- composite z-score [4]: 0.457
- composite z-score [5]: 0.339
- composite z-score [6]: 0.658
- composite z-score [7]: 0.644
- z-score [8]: -1.37 (inactive)
- composite z-score [9]: 0.137
- composite z-score [10]: -0.236
- composite z-score [11]: 0.718
- z-score [12]: -0.315 (inactive)
- z-score [13]: -20.4 (active)
- z-score [14]: -0.731 (inactive)
- composite z-score [15]: 1.88
- z-score [16]: 1.3 (inactive)
- composite z-score [17]: -0.248
- composite z-score [18]: 1.15
- composite z-score [19]: 0.402
- composite z-score [20]: -0.125

SMILES: CC[C@@H](c1ccccc1)n1c(=O)n2n(c1=O)[C@H]1[C@H](O)[C@@H]3O[C@@H]3C(=NOCc3ccccc3)[C@H]1CC2
- composite z-score [1]: 0.83
- composite z-score [2]: 0.374
- composite z-score [3]: -0.172
- composite z-score [4]: 0.0913
- composite z-score [5]: 0.57
- composite z-score [6]: 0.834
- composite z-score [7]: 0.504
- z-score [8]: 2.67 (inactive)
- composite z-score [9]: -0.0575
- composite z-score [10]: -0.13
- composite z-score [11]: -0.454
- z-score [12]: 0.183 (inactive)
- z-score [13]: -1.17 (inactive)
- z-score [14]: 0.191 (inactive)
- composite z-score [15]: 0.786
- z-score [16]: -0.866 (inactive)
- composite z-score [17]: -0.132
- composite z-score [18]: 1.3
- composite z-score [19]: 0.81
- composite z-score [20]: -0.0824

SMILES: CCOC(=O)[C@H](CC(C)C)NC(=O)CCC1CC(OC(=O)NCc2ccc3c(c2)OCO3)CC2(CCCC(COC(=O)NCCc3ccccc3OC)O2)O1 (stereo not given in full)
- composite z-score [1]: -0.693
- composite z-score [2]: 0.309
- composite z-score [3]: -0.085
- composite z-score [4]: 0.554
- composite z-score [5]: 1.26
- composite z-score [6]: 0.53
- composite z-score [7]: 0.978
- z-score [8]: 1.01 (inactive)
- composite z-score [9]: 0.14
- composite z-score [10]: -0.15
- composite z-score [11]: 1.34
- z-score [12]: -0.156 (inactive)
- z-score [13]: 0.249 (inactive)
- z-score [14]: 0.947 (inactive)
- composite z-score [15]: 1.99
- z-score [16]: -0.133 (inactive)
- composite z-score [17]: -0.136
- composite z-score [18]: 0.474
- composite z-score [19]: 1.11
- composite z-score [20]: -0.0177

SMILES: CO[C@H]1COC(=O)[C@H](C)COC(=O)[C@@H](OCc2ccccc2)C=C[C@@H]1C
- composite z-score [1]: -0.411
- composite z-score [2]: 0.0756
- composite z-score [3]: -0.178
- composite z-score [4]: 0.0844
- composite z-score [5]: -0.501
- composite z-score [6]: -0.319
- composite z-score [7]: -0.365
- z-score [8]: -0.224 (inactive)
- composite z-score [9]: 1.27
- composite z-score [10]: 0.449
- composite z-score [11]: 0.855
- z-score [12]: 0.138 (inactive)
- z-score [13]: -1.28 (inactive)
- z-score [14]: -0.876 (inactive)
- composite z-score [15]: -0.198
- z-score [16]: 0.554 (inactive)
- composite z-score [17]: -0.241
- composite z-score [18]: 1
- composite z-score [19]: -0.732
- composite z-score [20]: -0.188

SMILES: CCN1C(=O)[C@H]2[C@H]3[C@H](O)[C@H](O)CC(=NOCC[C@@H]4C=C[C@H](OC(C)=O)[C@@H](COC(C)=O)O4)[C@@H]3CC[C@H]2C1=O
- composite z-score [1]: -0.298
- composite z-score [2]: 0.198
- composite z-score [3]: -0.0085
- composite z-score [4]: 0.547
- composite z-score [5]: 0.522
- composite z-score [6]: 0.0776
- composite z-score [7]: 0.314
- z-score [8]: 0.511 (inactive)
- composite z-score [9]: 0.186
- composite z-score [10]: 0.259
- composite z-score [11]: -0.001
- z-score [12]: 0.826 (inactive)
- z-score [13]: -0.473 (inactive)
- z-score [14]: 0.0739 (inactive)
- composite z-score [15]: 0.506
- z-score [16]: 0.0628 (inactive)
- composite z-score [17]: 0.0819
- composite z-score [18]: 0.478
- composite z-score [19]: 1
- composite z-score [20]: -0.0208

Source: PubChem BioAssay
